Measurements: PubChem BioAssay (EPA / NIEHS)
Calls of active or inactive are those of the source. The calls were made as follows: active = hit-call score of the fitted dose curve at least 0.9, where 1 is the maximum; inactive = score below 0.9.

Assays:
Conditions in all cases: mRNA level, 48 h; actives raise or lower the signal
[1] = read-out: Fatty Acid-Binding Protein 1 (FABP1), FABP1 (gene 2168); experiment: LTEA_HepaRG_FABP1: Life Technologies and Expression Analysis (LTEA) Assay for Fatty Acid-Binding Protein 1 (FABP1) using HepaRG (AID 2283494)
In short: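 HepaRG, 48 h post-plating switched to serum-free induction medium, then dosed 48 h (duplicate, 8 pts, ≤100 uM, 0.5% DMSO). RNA → Fluidigm TaqMan qRT-PCR, FABP1 normed to ACTB/GAPDH/POLR2A. Bidirectional curve fit vs DMSO.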

[2] = read-out: Cytochrome P450 4A22 (Homo sapiens) (UniProt Q5TCH4); experiment: LTEA_HepaRG_CYP4A22: Life Technologies and Expression Analysis (LTEA) Assay for Cytochrome P450 4A22 (CYP4A22) using HepaRG (AID 2283495)
In short: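 Differentiated HepaRG cells in serum-free induction medium exposed 48 h in duplicate to eight half-log concentrations up to 100 uM in 0.5% DMSO. CYP4A22 mRNA quantified by TaqMan qRT-PCR, normalized to ACTB, GAPDH and POLR2A; bidirectional fit versus DMSO.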

[3] = read-out: Cytochrome P450 7A1 (Homo sapiens) (UniProt P22680); experiment: LTEA_HepaRG_CYP7A1: Life Technologies and Expression Analysis (LTEA) Assay for Cytochrome P450 7A1 (CYP7A1) using HepaRG (AID 2283496)
In short: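 Gene expression endpoint in human HepaRG liver cells treated for 48 h with test chemicals (up to 100 uM, 0.5% DMSO). Values come from bidirectional concentration-response fitting versus DMSO.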

[4] = read-out: Glutathione S-Transferase (GSTA2), GSTA2 (gene 2939); experiment: LTEA_HepaRG_GSTA2: Life Technologies and Expression Analysis (LTEA) Assay for Glutathione S-Transferase (GSTA2) using HepaRG (AID 2283497)
In short: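 HepaRG, 48 h dosing, 8-pt half-log CRC from 100 uM, 0.5% DMSO vehicle, n=2; RNA → Fluidigm TaqMan qRT-PCR; GSTA2 vs ACTB/GAPDH/POLR2A; gain/loss fit vs DMSO.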

[5] = read-out: Glutamate-cysteine ligase catalytic (GCLC), GCLC (gene 2729); experiment: LTEA_HepaRG_GCLC: Life Technologies and Expression Analysis (LTEA) Assay for Glutamate-cysteine ligase catalytic (GCLC) using HepaRG (AID 2283498)
In short: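 Read-out is GCLC transcript level by Fluidigm-based TaqMan qRT-PCR, normalized to three housekeeping genes and fitted in both directions relative to 0.5% DMSO. Human HepaRG cells received chemicals for 48 h, up to 100 uM.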

[6] = read-out: growth arrest and DNA damage 45 (GADD45G), GADD45G (gene 10912); experiment: LTEA_HepaRG_GADD45G: Life Technologies and Expression Analysis (LTEA) Assay for growth arrest and DNA damage 45 (GADD45G) using HepaRG (AID 2283499)
In short: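 Differentiated human HepaRG cells, 48 h post-plating, exposed 48 h in serum-free induction medium to 8 half-log concentrations (top 100 uM, 0.5% DMSO) in duplicate. GADD45G mRNA measured by Fluidigm TaqMan qRT-PCR, normalized to ACTB, GAPDH, POLR2A; bidirectional fit versus DMSO.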

[7] = read-out: Glutamate-cysteine ligase regulatory (GCLM), GCLM (gene 2730); experiment: LTEA_HepaRG_GCLM: Life Technologies and Expression Analysis (LTEA) Assay for Glutamate-cysteine ligase regulatory (GCLM) using HepaRG (AID 2283500)
In short: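 Human liver HepaRG cultures receive test chemicals for 48 hours at up to 100 uM in 0.5% DMSO. GCLM expression is measured by qRT-PCR and analysed for increases or decreases against vehicle.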

[8] = read-out: Glutathione S-transferase M3 (GSTM3), GSTM3 (gene 2947); experiment: LTEA_HepaRG_GSTM3: Life Technologies and Expression Analysis (LTEA) Assay for Glutathione S-transferase M3 (GSTM3) using HepaRG (AID 2283501)
In short: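 Differentiated human HepaRG cells were exposed in duplicate for 48 h in serum-free induction medium, 8 points from 100 uM top in half-log steps, 0.5% DMSO. GSTM3 mRNA was measured by TaqMan qRT-PCR, normalized to ACTB, GAPDH and POLR2A; bidirectional fit versus DMSO.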

[9] = read-out: Heat shock 70 kDa protein 1 (HSPA1A), gene 3303; experiment: LTEA_HepaRG_HSPA1A: Life Technologies and Expression Analysis (LTEA) Assay for Heat shock 70 kDa protein 1 (HSPA1A) using HepaRG (AID 2283502)
In short: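 HSPA1A induction in human HepaRG liver cells is measured after 48 h of chemical treatment (100 uM maximum, 0.5% DMSO vehicle). Expression comes from qRT-PCR normalized to endogenous controls.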

[10] = read-out: 3-Hydroxy-3-Methylglutaryl-CoA Synthase 2 (HMGCS2), HMGCS2 (gene 3158); experiment: LTEA_HepaRG_HMGCS2: Life Technologies and Expression Analysis (LTEA) Assay for 3-Hydroxy-3-Methylglutaryl-CoA Synthase 2 (HMGCS2) using HepaRG (AID 2283504)
In short: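 Human HepaRG cells in serum-free induction medium were exposed in duplicate for 48 h to 8-point half-log series from 100 uM top in 0.5% DMSO. HMGCS2 mRNA measured by TaqMan qRT-PCR, normalised to ACTB, GAPDH, POLR2A; bidirectional fit versus DMSO.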

HGF (gene 3082) = experiment: LTEA_HepaRG_HGF: Life Technologies and Expression Analysis (LTEA) Assay for Hepatocyte Growth Facto (HGF) using HepaRG (AID 2283505)
In short: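 Differentiated HepaRG cells in serum-free induction medium exposed 48 h in duplicate, 8 half-log concentrations from 100 uM in 0.5% DMSO. HGF mRNA by qRT-PCR, normalised to ACTB, GAPDH, POLR2A; bidirectional fitting.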

[11] = read-out: Insulin Like Growth Factor 1 (IGF1), IGF1 (gene 3479); experiment: LTEA_HepaRG_IGF1: Life Technologies and Expression Analysis (LTEA) Assay for Insulin Like Growth Factor 1 (IGF1) using HepaRG (AID 2283506)
In short: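 Using human HepaRG liver cells, IGF1 transcript induction or suppression is measured 48 h after dosing across eight concentrations capped at 100 uM. Values derive from bidirectional concentration-response fitting with DMSO as baseline.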

[12] = read-out: Intercellular Adhesion Molecule 1 (ICAM1), ICAM1 (gene 3383); experiment: LTEA_HepaRG_ICAM1: Life Technologies and Expression Analysis (LTEA) Assay for Intercellular Adhesion Molecule 1 (ICAM1) using HepaRG (AID 2283507)
In short: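 Differentiated human HepaRG cells in serum-free induction medium exposed 48 h in duplicate to 8 half-log concentrations (top 100 uM, 0.5% DMSO). ICAM1 mRNA quantified by TaqMan qRT-PCR, normalized to ACTB, GAPDH and POLR2A; bidirectional fitting versus DMSO.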

[13] = read-out: Insulin-like growth factor-binding protein 1 (IGFBP1), IGFBP1 (gene 3484); experiment: LTEA_HepaRG_IGFBP1: Life Technologies and Expression Analysis (LTEA) Assay for Insulin-like growth factor-binding protein 1 (IGFBP1) using HepaRG (AID 2283508)
In short: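 HepaRG cells, plated 48 h then switched to serum-free induction medium, exposed in duplicate for 48 h to 8-point half-log series from 100 uM in 0.5% DMSO. mRNA measured by qRT-PCR, normalized to ACTB/GAPDH/POLR2A; bidirectional fit versus DMSO.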

[14] = read-out: Interleukin 6 (IL6), IL6 (gene 3569); experiment: LTEA_HepaRG_IL6: Life Technologies and Expression Analysis (LTEA) Assay for Interleukin 6 (IL6) using HepaRG (AID 2283509)
In short: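 HepaRG, ~100,000 cells/well, 48 h pre-culture; serum-free induction medium; cmpd 8-pt half-log from 100 uM, 0.5% DMSO, duplicate, 48 h. Lysis in RLT, TaqMan qRT-PCR; gain or loss vs DMSO.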

[15] = read-out: Interleukin 6 Receptor (IL6R), IL6R (gene 3570); experiment: LTEA_HepaRG_IL6R: Life Technologies and Expression Analysis (LTEA) Assay for Interleukin 6 Receptor (IL6R) using HepaRG (AID 2283510)
In short: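 Concentration-response in human liver HepaRG cells: eight concentrations from 100 uM downward by half-logs, 48 h exposure, 0.5% DMSO vehicle. IL6R mRNA change measured by qRT-PCR and fitted in both directions relative to vehicle.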

[16] = read-out: Potassium channel subfamily K member 1 (KCNK1), KCNK1 (gene 3775); experiment: LTEA_HepaRG_KCNK1: Life Technologies and Expression Analysis (LTEA) Assay for Potassium channel subfamily K member 1 (KCNK1) using HepaRG (AID 2283511)
In short: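 Gain or loss of KCNK1 mRNA is the read-out, quantified by qRT-PCR against three housekeeping genes after 48 h chemical treatment of human HepaRG liver cells. Concentrations ran from 100 uM downward in half-log steps, vehicle 0.5% DMSO.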

[17] = read-out: Keratin 19 (KRT19), KRT19 (gene 3880); experiment: LTEA_HepaRG_KRT19: Life Technologies and Expression Analysis (LTEA) Assay for Keratin 19 (KRT19) using HepaRG (AID 2283512)
In short: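 Differentiated HepaRG cells in serum-free induction medium, exposed 48 h in duplicate to 8 half-log concentrations up to 100 uM in 0.5% DMSO. KRT19 mRNA by qRT-PCR, normalized to ACTB, GAPDH, POLR2A; bidirectional fit vs DMSO.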

[18] = read-out: JUN Transcription Factor, JUN (gene 3725); experiment: LTEA_HepaRG_JUN: Life Technologies and Expression Analysis (LTEA) Assay for JUN Transcription Factor using HepaRG (AID 2283513)
In short: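 Human HepaRG liver cells receive test chemicals in 0.5% DMSO for 48 h across an eight-point range topping at 100 uM. Expression changes in JUN are scored in both directions against the DMSO vehicle.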

[19] = read-out: Hypoxia-inducible factor 1-alpha (Homo sapiens) (UniProt Q16665); experiment: LTEA_HepaRG_HIF1A: Life Technologies and Expression Analysis (LTEA) Assay for Hypoxia-inducible factor 1 (HIF1A) Trancription factor using HepaRG (AID 2283503)
In short: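 HepaRG, 48 h exposure, 8-pt half-log series from 100 uM, 0.5% DMSO vehicle, duplicates. Readout: HIF1A transcript by qRT-PCR (Fluidigm array), housekeeping-normalised. Bidirectional curve fit vs DMSO baseline.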

Measured: AC50

Hypoxia-inducible factor 1-alpha (Homo sapiens), sequence (Q16665 whole entry, looked up): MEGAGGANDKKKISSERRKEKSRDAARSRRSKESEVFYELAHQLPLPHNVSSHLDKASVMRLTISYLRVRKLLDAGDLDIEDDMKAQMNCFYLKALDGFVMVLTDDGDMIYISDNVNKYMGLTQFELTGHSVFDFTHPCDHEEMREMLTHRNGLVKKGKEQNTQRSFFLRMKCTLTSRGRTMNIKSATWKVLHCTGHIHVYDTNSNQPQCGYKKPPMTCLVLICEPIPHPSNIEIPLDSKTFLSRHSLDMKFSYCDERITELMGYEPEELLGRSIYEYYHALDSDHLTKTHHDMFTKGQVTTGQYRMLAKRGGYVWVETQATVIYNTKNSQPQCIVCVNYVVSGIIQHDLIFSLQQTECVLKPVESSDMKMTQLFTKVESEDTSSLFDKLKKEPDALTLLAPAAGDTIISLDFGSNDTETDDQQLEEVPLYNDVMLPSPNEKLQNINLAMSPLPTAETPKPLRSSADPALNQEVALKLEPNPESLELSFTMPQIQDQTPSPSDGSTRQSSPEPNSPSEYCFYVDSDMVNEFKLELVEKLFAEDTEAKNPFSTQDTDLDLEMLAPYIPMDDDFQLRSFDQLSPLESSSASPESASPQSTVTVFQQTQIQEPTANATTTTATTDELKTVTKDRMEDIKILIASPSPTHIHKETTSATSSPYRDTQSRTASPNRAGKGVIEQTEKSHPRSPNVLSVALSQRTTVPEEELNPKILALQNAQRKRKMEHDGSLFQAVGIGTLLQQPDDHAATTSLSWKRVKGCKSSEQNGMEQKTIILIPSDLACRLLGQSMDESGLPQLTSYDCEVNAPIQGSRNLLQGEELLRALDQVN

CCNc1nc(Cl)nc(NC(C)C)n1
active: [2] 50 µM | [11] 50 µM | [17] 26.1 µM
not listed: [19]
inactive: all other assays above

CCOC(=O)CC(SP(=S)(OC)OC)C(=O)OCC (centres undefined)
inactive: all assays above
